These results are taken from PubChem BioAssay (Tox21).

A short description of assay [1]: qHTS assay to identify small molecule agonists of the hypoxia (HIF-1) signaling pathway - cell viability counter screen (AID 1224844; calls by dose curve; further: nearly all actives have a fitted effect of over 50% in size; further: potency means the concentration at half of the fitted maximal effect). In a few lines: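 HRE-bla ME-180 cells, 2,000/well in 0.5% dialyzed FBS medium, treated 17 h at 37C with compounds. Viability read in the same wells as the bla reporter, by CellTiter-Glo luminescence after 30 min at room temperature.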

Assay [2] is described as follows: qHTS assay to identify small molecule agonists of H2AX (AID 1224845; active means well fitted activation curve with a large enough effect in the signal ratio in the repeat runs, not every such curve was filed as active; the % refers to the signal ratio; further: potency means the concentration at half of the fitted maximal effect). In a few lines:
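Wild-type CHO-K1 cells, plated overnight, exposed 3hr at 37C to 15 concentrations (0.76% DMSO final). Lysed, then HTRF anti-pH2AX (S139) cryptate and anti-H2AX-d2 antibodies, 24 hr room temperature; 665/620 nm emission read.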

Assay [3] is described as follows: qHTS assay to identify small molecule agonists of the hypoxia (HIF-1) signaling pathway (AID 1224846; active means well fitted activation curve with a large enough effect in the signal ratio in the repeat runs, not every such curve was filed as active; the % refers to the signal ratio). In a few lines: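 HRE-bla ME-180 beta-lactamase reporter cells in medium with 0.5% dialyzed FBS, pre-incubated 5 h then exposed to compounds 17 h at 37C, 5% CO2; reporter induction read with CCF4-AM FRET substrate.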
Assay [4] can be described thus: qHTS assay to identify small molecule agonists of H2AX - cell viability counter screen (AID 1224847; calls by dose curve; further: nearly all actives have a fitted effect of over 30% in size; further: potency means the concentration at half of the fitted maximal effect). In a few lines: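 Viability of CHO-K1 (wild type) cells after 3 hr compound exposure was measured by CellTiter-Glo luminescence.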
A short description of assay [5]: qHTS RealTime-Glo MT Cell Viability Assay in HEK293 cells - 32 hour (AID 1224868). Further: nearly all actives have a fitted effect of over 50% in size. Further: potency means the concentration at half of the fitted maximal effect. In a few lines: (§1)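 Tox21 10K qHTS, HEK293, 600 cells/well, RealTime-Glo reagent co-dispensed with cells; 5 h preincubation, compound by pintool, 37 C, luminescence at 0–40 h.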
The nature of assay [6]: A CellTox Green Cytotoxicity Assay to monitor cytotoxicity in HEK293 cells - 0 hour (AID 1224869). Further: nearly all actives have a fitted effect of over 50% in size. In outline: (§2)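 HEK293 cells, 600/well, were preincubated 5 hours and then exposed to compounds at 37 C for up to 40 hours. A cell-impermeant cyanine dye staining dead-cell DNA was read by fluorescence at 0, 8, 16, 24, 32 and 40 h time points.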
Assay [7] in a line: qHTS RealTime-Glo MT Cell Viability Assay in HepG2 cells - 40 hour (AID 1224870). Further: nearly all actives have a fitted effect of over 50% in size. Further: potency means the concentration at half of the fitted maximal effect. In outline: (§3)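 HepG2 cells (600/well) mixed with RealTime-Glo MT reagent, settled 5 h at 37 C/5% CO2 before compound addition. Nonlytic NanoLuc luminescence from viable-cell prosubstrate reduction read repeatedly during 40 h treatment at 37 C.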
Assay [8] is described as follows: A CellTox Green Cytotoxicity Assay to monitor cytotoxicity in HEK293 cells - 40 hour (AID 1224871). Further: nearly all actives have a fitted effect of over 45% in size. Further: potency means the concentration at half of the fitted maximal effect. In a few lines:
as §2

Assay [9] can be described thus: qHTS RealTime-Glo MT Cell Viability Assay in HEK293 cells - 16 hour (AID 1224872). Further: nearly all actives have a fitted effect of over 50% in size. Further: potency means the concentration at half of the fitted maximal effect. In a few lines:
as §1

The nature of assay [10]: qHTS RealTime-Glo MT Cell Viability Assay in HepG2 cells - 8 hour (AID 1224873). Further: nearly all actives have a fitted effect of over 55% in size. Further: potency means the concentration at half of the fitted maximal effect. In a few lines: as §3
Assay [11] in a line: qHTS RealTime-Glo MT Cell Viability Assay in HEK293 cells - 40 hour (AID 1224874). Further: nearly all actives have a fitted effect of over 50% in size. Further: potency means the concentration at half of the fitted maximal effect. The conditions noted are these: RealTime-Glo luminescence; max response: active compounds read low. In a few lines: (§4)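 600 cells/well were plated with the nonlytic NanoLuc/prosubstrate reagent, pre-incubated 5 h, then given 23 nL of compound in DMSO. Incubation at 37 C for 40 h, with luminescence from viable-cell-reduced substrate read repeatedly from 0 h.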

A short description of assay [12]: A CellTox Green Cytotoxicity Assay to monitor cytotoxicity in HEK293 cells - 24 hour (AID 1224875). Further: nearly all actives have a fitted effect of over 45% in size. In outline:
as §2

Assay [13] is described as follows: A CellTox Green Cytotoxicity Assay to monitor cytotoxicity in HepG2 cells - 16 hour (AID 1224876). Further: nearly all actives have a fitted effect of over 45% in size. Further: potency means the concentration at half of the fitted maximal effect. In outline: (§5)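 HepG2 cells, 600/well, preincubated 5 h with CellTox Green dye, then exposed to Tox21 compounds in DMSO at 37 C for up to 40 h. Dead-cell DNA fluorescence read at the indicated time point.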
Assay [14] is described as follows: qHTS RealTime-Glo MT Cell Viability Assay in HepG2 cells - 32 hour (AID 1224877). Further: nearly all actives have a fitted effect of over 55% in size. Further: potency means the concentration at half of the fitted maximal effect. In outline:
(§6)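 Cells + NanoLuc/prosubstrate dispensed (600 cells/well) → 5 h at 37 C/5% CO2 → compounds in DMSO transferred → 40 h incubation at 37 C, luminescence read at 0, 8, 16, 24, 32, 40 h.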

The nature of assay [15]: A CellTox Green Cytotoxicity Assay to monitor cytotoxicity in HepG2 cells - 24 hour (AID 1224878). Further: nearly all actives have a fitted effect of over 45% in size. Further: potency means the concentration at half of the fitted maximal effect. In outline: as §5
The nature of assay [16]: A CellTox Green Cytotoxicity Assay to monitor cytotoxicity in HepG2 cells - 40 hour (AID 1224879). Further: nearly all actives have a fitted effect of over 40% in size. Further: potency means the concentration at half of the fitted maximal effect. In a few lines:
as §5

The nature of assay [17]: qHTS RealTime-Glo MT Cell Viability Assay in HEK293 cells - 0 hour (AID 1224880). In outline: as §4
The nature of assay [18]: qHTS assay to identify small molecule antagonists of the estrogen related receptor (ERR) signaling pathway from Tox21 library (AID 1224848). Further: nearly all actives have a fitted effect of over 50% in size. Further: potency means the concentration at half of the fitted maximal effect. In a few lines: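 ERR reporter cell line (from NTP) seeded 2,000 cells/well, rested 6 h at 37 C/5% CO2, then pin-dosed with compounds in DMSO. After 18 h at 37 C, ONE-Glo added; luminescence read after 30 min at room temperature.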

The nature of assay [19]: qHTS assay to identify small molecule agonists of the estrogen related receptor (ERR) signaling pathway from Tox21 library (AID 1224849; calls by dose curve; further: nearly all actives have a fitted effect of over 15% in size). The following applies: ERR reporter cell line, ONE-Glo luciferase, 18 h; at 92.4 µM (top of the series). In a few lines: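 ERR reporter cells (NTP line) pre-incubated 6 hours at 37 C, then exposed to compounds for 18 hours at 37 C. ONE-Glo luciferase luminescence was read after 30 minutes at room temperature.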

Assay [20] in a line: qHTS RealTime-Glo MT Cell Viability Assay in HepG2 cells - 24 hour (AID 1224867). Further: nearly all actives have a fitted effect of over 50% in size. Further: potency means the concentration at half of the fitted maximal effect. In a few lines: as §6

Several values for one entry are separate records, joined by “and”; a condition that tells them apart may be missing. Equal entries are not always repeated. Values without a mark were called inactive. Records with an inconclusive call do not appear. Activity calls are given as the source filed them. Unless noted, the call rests on the fitted dose curve; in most records, active means well fitted curve in the direction sought with a large enough effect in the repeat runs; inconclusive means weak or mixed curves; inactive means no such curve, though single readings can be large; an effect the other way counts as inactive or inconclusive.
On the % scale 0 is the no-effect control and ±100 the full control effect.

Regarding `Nc1ccccc1C(=O)OCC(O)CO` (stereo unspecified), the Potency entry in [1], in assay [2], in assay [4], in assay [5], in [6] and in assay [7] was “inactive” in each case. In addition, the Potency result in assay [8], in [9], in assay [10], in [12], in assay [13] and in [14] was “inactive” throughout. Further, the Potency result in [15] and in assay [16] was “inactive” throughout. In addition, the compound was classed as inactive in assay [3] and in assay [17]. In [11], the max response was 9.15%.

Turning to `CCCCNC(=O)OCC#CI`, the Potency was 48.7 µM (active) in assay [1]; 68.2 µM (active) in [18]; 7.72 µM (active) and 3.89 µM (active) in [20]; 24.4 µM (active) and 24.5 µM (active) in assay [5]; 4.87 µM (active) and 2.19 µM (active) in [7]; 54.7 µM (active) and 54.9 µM (active) in assay [8]. For the same compound, the Potency was 19.4 µM (active) and 21.9 µM (active) in assay [9]; 15.4 µM (active) and 12.3 µM (active) in [10]; 21.8 µM (active) and 24.5 µM (active) in assay [11]; 6.14 µM (active) and 2.75 µM (active) in assay [14]; 49 µM (active) in [16]. For the same compound, the Potency entry in assay [2], in assay [6] and in assay [13] was “inactive” throughout. The compound was called inactive in assay [3]. In addition, the activity change, positive = activation in assay [19] is -71.4% and -29.5%.

On to `COc1ccccc1N1CCNCC1`, for which the Potency entry in [1], in [2], in [4], in [20], in assay [5] and in [6] was “inactive” each time. Besides, the Potency result in assay [7], in assay [8], in [9], in assay [10], in [12] and in assay [13] was “inactive” each time. Further, the Potency result in assay [14], in [15] and in assay [16] was “inactive” throughout. The max response in assay [11] was -1.42%. In addition, the result in assay [17] was inactive.

As for `Nc1ccccc1C(=O)OCCc1ccccc1`, the Potency result in [1], in assay [18], in assay [20], in assay [7], in assay [10] and in assay [14] was “inactive” each time. Also, the compound was called inactive in [3] and in assay [17]. Moreover, the Potency in [4] is 101 µM (active) and 89.8 µM (active); in [5], 24.5 µM (active); in assay [9], 24.5 µM (active); in [11], 24.5 µM (active); in assay [13], 21.9 µM (active); in [15], 21.9 µM (active). The Potency in assay [16] was 21.9 µM (active). For the same compound, in assay [19], the activity change, positive = activation was 18.1% (active) and 10.8% (active).

Turning to `CC(C)(C)c1ccc(CCOc2ncnc3ccccc23)cc1`, the Potency result in [1], in [2], in assay [5], in [7], in [8] and in assay [9] was “inactive” each time. Further, the Potency result in [10], in assay [12], in assay [13] and in assay [14] was “inactive” each time. Moreover, the compound was classed as inactive in assay [3] and in [17]. The max response in [11] is 3.46%.

`O=[N+]([O-])/C=C/c1ccccc1`: the Potency was 24.9 µM (active) and 54.9 µM (active) in [1]; 20.1 µM (active) in [2]; 22 µM (active) in assay [18]; 44.4 µM (active) and 19.5 µM (active) in assay [20]; 7.03 µM (active) and 13.8 µM (active) in assay [5]; 19.8 µM (active) and 13.8 µM (active) in assay [7]. Further, the Potency is 4.98 µM (active) and 12.3 µM (active) in assay [9]; 49.8 µM (active) in assay [10]; 6.27 µM (active) and 15.5 µM (active) in assay [11]; 55.8 µM (active) in [13]; 22.2 µM (active) and 17.4 µM (active) in [14]; 22.2 µM (active) in [15]. The activity change, positive = activation in assay [19] is -76.3% and -54.1%. The Potency entry in assay [6] and in assay [12] was “inactive” throughout. Also, the call in assay [17] was inactive.

Regarding `C[C@H]1O[C@H](OC2[C@@H](O)[C@@H](O)C(O)[C@H](O)[C@H]2O)[C@@H](N)C[C@@H]1N=C(N)C(=O)O` (stereo partly specified), the Potency entry in [1], in assay [2], in [20], in assay [5], in assay [6] and in assay [7] was “inactive” throughout. In addition, the Potency result in assay [8], in [9], in [10], in assay [12], in [13] and in assay [14] was “inactive” each time. Also, in [15], the Potency entry was “inactive”. The compound was called inactive in [3] and in assay [17]. The max response in [11] is 5.07%.
